# In PubChem BioAssay (NCATS):
# Inconclusive results are not listed. A number with no mark means an inactive call.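 The calls were made as follows: active = compounds whose dose-response curve shows a full or clear partial loss of cell viability, called from curve shape rather than a numeric limit; inconclusive = weak partial curves or an effect only at the top dose; inactive = no dose-dependent loss of viability.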
# Assay: Cell Viability - Hek293 (AID 427);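 also: cells exposed to compound for 40 hours at 37 °C before reading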
# Details: qHTS
# From the text: NIH Chemical Genomics Center [NCGC]
# NIH Molecular Libraries Screening Centers Network [MLSCN]
# National Institutes of Environmental Health Sciences [NIEHS]
# National Toxicology Program [NTP]
# We have developed a 1536-well cell-based assay for quantitative high throughput screening (qHTS) against a number of cell lines to determine in vitro cytotoxicity of small molecules. This particular assay uses the Hek 293 cell line which is derived from human embryonic kidney cells (transformed with adenovirus).
# NCGC Assay Protocol Summary:
# The CellTiter-Glo luminescent cell viability assay (Promega) is a homogeneous method to measure the number of viable cells in culture. The end point readout of this assay is based on quantitation of intracellular ATP, an indicator of metabolic activity, using the luciferase reaction. Luciferase catalyzes the oxidation of beetle Luciferin to oxyluciferin and light in the presence of ATP. The luminescent signal is proportional to amount of ATP present.
# Using the CellTiter-Glo luminescent cell viability assay, the amount of cellular ATP was measured in the Hek293 cell line with complete culture medium following compound treatment for 40 hours. The assay was performed in opaque white Kalypsys 1536-well plates. In the screen, tamoxifen and doxorubicin were used as positive controls. Library compounds were measured for their ability to cause acute toxicity in the cell line, as reflected by a decrease in intracellular ATP levels, in a concentration-dependent manner. Data were normalized to the controls for basal activity (DMSO only) and 100% inhibition (100 uM tamoxifen). AC50 values were determined from concentration-response data modeled with the standard Hill equation.
# qHTS protocol fo CellTiter Glo Hek 293 cellular assay
# [Step] [Parameter] [Value] [Description]
# 2. Time; 5 hr; 37 °C incubation
# 4. Controls; 23 nL; Tamoxifen 0.34 uM to 100 uM & Doxorubicin 0.02 nM to 100 uM
# 5. Time; 40 hr; 37 °C incubation
# 6. Reagent; 5 uL; CellTiter Glo reagent
# 7. Time; 20 min; Room Temperature
# 8. Detection; Luminescence; Viewlux plate reader
# Keywords: cell viability, cytotoxicity, Hek293 cell line, luminescence, NTPHTS, NTPHTS_NCGC, NIEHS, EPA, DSSTox, MLSMR, MLSCN, NIH Roadmap, qHTS, NCGC
# Potency is read from the fitted curve at half-maximal effect.
row,SMILES,Potency [µM]
1,CN(C)CCC(c1ccccc1)c1ccccn1 (stereo not given),> 92
2,CCCNC(=O)NS(=O)(=O)c1ccc(Cl)cc1,> 92
3,O=C(O)Cc1cccc2ccccc12,> 92
4,O=c1c(-c2ccc(O)cc2)coc2cc(O)ccc12,> 92
5,CCn1cc(C(=O)O)c(=O)c2ccc(C)nc21,> 92
6,O=c1[nH]cnc2c1ncn2[C@H]1CC[C@@H](CO)O1,> 92
7,CCCCC1C(=O)N(c2ccccc2)N(c2ccccc2)C1=O,> 92
8,O=C1NC(=O)C(c2ccccc2)(c2ccccc2)N1,> 92
9,O=c1c(O)c(-c2ccc(O)cc2)oc2cc(O)cc(O)c12,> 92
10,CC(=O)c1ccc(S(=O)(=O)NC(=O)NC2CCCCC2)cc1,> 92
